Source: PubChem BioAssay
Six1-Eya2 blk: qHTS Assay for Inhibitors of the Six1/Eya2 Interaction | Homeobox protein SIX1 (Homo sapiens) + Protein phosphatase EYA2 (Homo sapiens), … | AID 651725, 2012 | activity change, % (test concentration not listed) | 360,000 compounds, 0.56% hits | AlphaScreen GST-Six1/His-Eya2 binding, biochemical; stronger effect = lower value; in the data active = activity change below about -65%; inconclusive = mostly about -30% to -63%
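GST-Six1 + His-Eya2 (5X stock: 250/500 nM); Tris pH 8.0, 300 mM NaCl, 0.05% BSA, 0.02% Tween 20; GSH donor/Ni acceptor beads; 1 h 37 °C dark; AlphaScreen readout.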
BAZ2B block: qHTS Assay for Inhibitors of BAZ2B | Bromodomain adjacent to zinc finger domain protein 2B (Homo sapiens), Q9UIF8 | AlphaScreen BAZ2B-H3K14Ac peptide displacement | Potency, µM (highest dose often 114 µM), usual class: inhibitors | 360,000 compounds, 4.4% hits | AID 504333, 2011; note: nearly all actives have a fitted effect of over 60% in size
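Inhibition is scored as reduced AlphaScreen emission. The BAZ2B/b-H3(5-23)K14Ac complex (50 nM each) in PBS pH 7.4, 0.01% Tween-20 meets compound (up to 110 uM) for 30 min at RT before bead addition.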
JMJD2A Tudor: qHTS Assay for Inhibitors of JMJD2A-Tudor Domain; Lysine-specific demethylase 4A (Homo sapiens), O75164; AlphaScreen JMJD2A-Tudor / H3K4me3 peptide binding; Potency, µM (top dose mostly 114 µM), actives largely listed as inhibitors; 390,000 compounds, 4.4% hits; AID 504339, 2011; note: nearly all actives have a fitted effect of over 50% in size
CtBP-E1A inh: qHTS Assay for Inhibitors of the CtBP/E1A Interaction; AlphaScreen GST-E1A/His-CtBP binding, 1536-well; stronger effect = lower value; activity change, % (concentration not given with the values); CtBP / adenovirus E1A interaction (AlphaScreen); 340,000 compounds, 0.49% hits; in the data active = activity change below about -65%; inconclusive = mostly about -30% to -63%
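Steps: dispense buffer (Tris pH 8.0, NaCl 300 mM, TCEP 1 mM, BSA, Tween 20); add 5X protein mix (GST-E1A, His-CtBP, 125 nM each); pin 23 nL compound; 2 h at 37 °C, dark; add 5X beads (50 ug/mL); 1 h; read.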
HP1b binding inh: HTS for Inhibitors of HP1-beta Chromodomain Interactions with Methylated Histone Tails. Chromobox protein homolog 1 (Homo sapiens), P83916. AlphaScreen HP1-beta / biotin-H3K9me3 peptide binding. Potency, µM (highest dose often 114 µM), hits mostly inhibitors. 390,000 compounds, 0.56% hits. AID 540317, 2011; note: nearly all actives have a fitted effect of over 70% in size
Target sequence (P83916 whole entry, looked up): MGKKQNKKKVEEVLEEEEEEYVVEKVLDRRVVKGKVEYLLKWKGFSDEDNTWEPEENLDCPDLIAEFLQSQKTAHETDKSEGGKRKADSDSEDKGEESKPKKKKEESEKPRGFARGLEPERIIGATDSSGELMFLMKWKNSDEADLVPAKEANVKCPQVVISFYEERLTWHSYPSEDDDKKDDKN
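Compound inhibition of the preformed complex between 50 nM HP1-beta and 50 nM biotinylated H3K9me3 peptide was read by AlphaScreen. Buffer was PBS pH 7.4 with 0.01% Tween-20. Incubations ran 30 min at room temperature, with 10 ug/mL donor/acceptor beads.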
G9a inh: qHTS Assay for Inhibitors of Histone Lysine Methyltransferase G9a | Histone-lysine N-methyltransferase EHMT2 (Homo sapiens), Q96KQ7 | G9a H3K9 monomethylation, AlphaScreen, 2 h | Potency, µM (top dose mostly 102 µM), actives largely listed as inhibitors | 350,000 compounds, 8.8% hits | AID 504332, 2011; note: nearly all actives have a fitted effect of over 75% in size
Target sequence (Q96KQ7 913-1193 limits assumed): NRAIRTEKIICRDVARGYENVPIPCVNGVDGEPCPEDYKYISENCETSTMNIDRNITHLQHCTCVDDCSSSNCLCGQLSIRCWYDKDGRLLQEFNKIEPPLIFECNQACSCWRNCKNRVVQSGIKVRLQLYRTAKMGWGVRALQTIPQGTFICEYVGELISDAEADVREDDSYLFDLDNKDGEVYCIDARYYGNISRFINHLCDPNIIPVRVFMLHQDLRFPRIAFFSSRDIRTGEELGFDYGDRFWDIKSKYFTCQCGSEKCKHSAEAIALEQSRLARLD
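AlphaScreen detection with an anti-monomethyl H3K9 antibody quantified product after a 2 h room-temperature reaction containing 500 nM biotinylated H3K9 peptide, 20 µM SAM and 20 nM enzyme, which had been preincubated 15 min with compound.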
Large screens that a line does not name were inactive. Only some compounds are listed: those with a hit (about 10% of all), similar ones and a draw of the others. Unless noted, calls come from the whole dose curve; as a rule, active = well fitted inhibition curve with a large enough effect; inconclusive = small, poorly fitted or top-dose-only effect; inactive = no such curve, though single readings can be large or run the other way.

Cc1cc(N2C(=O)C(O)=C(C(=O)c3ccco3)C2c2ccccc2F)no1 (configuration not stated)	BAZ2B block inconclusive, G9a inh 79µM
O=C(/C(N=Nc1cccc(C(F)(F)F)c1)=C(/O)c1cccs1)C(F)(F)F	Six1-Eya2 blk inconclusive, BAZ2B block inconclusive, JMJD2A Tudor 50µM, HP1b binding inh inconclusive, G9a inh 20µM
CCOC(=O)c1cccc(NC(=O)c2ccc3nc(CCc4ccccc4)oc3c2)c1	none (no result: Six1-Eya2 blk, CtBP-E1A inh)
COc1ccc(CCNC(=O)c2ccc3nc(-c4ccco4)c(-c4ccco4)nc3c2)cc1OC	Six1-Eya2 blk inconclusive, BAZ2B block 50µM, JMJD2A Tudor inconclusive, CtBP-E1A inh inconclusive, HP1b binding inh inconclusive, G9a inh inconclusive
COc1ccsc1C(=O)N1CCN(Cc2ccc3c(c2)OCO3)CC1	none
COC(=O)c1cccc(Cn2c(Cl)c(/C=N/NC(=O)c3ccco3)sc2=O)c1	BAZ2B block 56µM, G9a inh 50µM
COc1ccc(C=C2c3ccccc3C(=O)c3ccccc32)c(OC)c1	BAZ2B block 13µM, G9a inh 28µM (no result: Six1-Eya2 blk, JMJD2A Tudor, CtBP-E1A inh, HP1b binding inh)
O=C(NCC(O)CO)c1csc(Nc2cccc3ccccc23)n1 (configuration not stated)	BAZ2B block inconclusive, G9a inh 40µM
COc1ccc(C2c3c(nc(CCCc4ccccc4)[nH]c3=O)Oc3ccc4ccccc4c32)cc1OC (configuration not stated)	none (no result: Six1-Eya2 blk, BAZ2B block, CtBP-E1A inh, HP1b binding inh, G9a inh)
COc1ccc(CNC(=O)Cc2c(C)c3ccc(O)cc3oc2=O)cc1	none (no result: Six1-Eya2 blk, CtBP-E1A inh)
COc1ccccc1OCCC(=O)NCc1ccc2c(c1)OCO2	JMJD2A Tudor 35µM
COc1cc(/C=C2/C(=O)CNC2=O)ccc1O	G9a inh 44.7µM
Cc1ccc(-c2cc(C(=O)Nc3ccc(S(=O)(=O)Nc4onc(C)c4C)cc3)c3ccccc3n2)cc1	BAZ2B block 50µM, JMJD2A Tudor inconclusive, HP1b binding inh inconclusive, G9a inh 45µM
Cc1cccc(C)c1NC(=O)Cn1c(=O)n(Cc2ccccc2)c(=O)c2c(C)c(C(=O)N(C)C)sc21	none (no result: Six1-Eya2 blk, CtBP-E1A inh)
CCOc1ccc(CNC(=O)Nc2ccc3c(c2)N(C)C(=O)c2ccccc2S3)cc1	BAZ2B block inconclusive (no result: Six1-Eya2 blk, CtBP-E1A inh)
CN(CC(=O)Nc1ccccc1Cl)C(=O)COC(=O)c1cc(S(=O)(=O)N(C)C)ccc1N1CCCC1	none
COc1ccc(NC2CCCN(C(=O)c3ccc(C(C)=O)cc3)C2)cc1 (configuration not stated)	none
O=C(CCn1cnc2onc(-c3ccc(F)cc3)c2c1=O)N1CCN(c2ccccc2F)CC1	none (no result: Six1-Eya2 blk, CtBP-E1A inh)
CCOc1ccccc1Nc1sc(C(=O)c2ccccc2)c(N)c1C(=O)NCCc1ccccc1	G9a inh inconclusive (no result: Six1-Eya2 blk, CtBP-E1A inh)
COc1cn(CC(=O)Nc2ccccc2)c(CN2CCCCC2)cc1=O	none (no result: Six1-Eya2 blk, CtBP-E1A inh)
O=C(NC1CCCC1)C(c1ccncc1)N(Cc1ccco1)C(=O)c1ccc(-c2ccccc2)[nH]1 (configuration not stated)	BAZ2B block 35µM, JMJD2A Tudor inconclusive, HP1b binding inh inconclusive, G9a inh inconclusive
COc1ccccc1NC(=O)N1CCN(Cc2ccc3c(c2)OCO3)CC1	BAZ2B block 50µM, JMJD2A Tudor 4µM, HP1b binding inh inconclusive (no result: G9a inh)
Oc1ccc(Br)cc1-c1n[nH]c(=S)n1Cc1ccccc1	JMJD2A Tudor inconclusive, G9a inh 6.31µM
Cc1noc(NS(=O)(=O)c2ccc(NC(=O)CSc3ncccn3)cc2)c1C	G9a inh inconclusive
CCCCOc1ccc(C(=O)CCN2CCOCC2)cc1	G9a inh 22.4µM
CC1=C(C(=O)Nc2ccc(C)cc2C)C(c2ccc([N+](=O)[O-])cc2)n2ncc(C(=O)Nc3ccc(F)cc3)c2N1 (configuration not stated)	none (no result: Six1-Eya2 blk, CtBP-E1A inh)
COc1ccccc1OCC(=O)N(Cc1ccc(N(C)C)cc1)CC1CCCO1 (configuration not stated)	BAZ2B block inconclusive, JMJD2A Tudor inconclusive, G9a inh inconclusive (no result: Six1-Eya2 blk, CtBP-E1A inh)
COC(=O)c1ccccc1NC(=O)Cn1c(CCC(=O)O)ccc1-c1ccc(C)cc1	BAZ2B block inconclusive, JMJD2A Tudor inconclusive, G9a inh inconclusive (no result: Six1-Eya2 blk, CtBP-E1A inh)
CCOc1ccc(/C=C2\SC(=S)N(CCC(=O)Nc3cccc(C(=O)O)c3)C2=O)cc1	BAZ2B block 50.1µM, JMJD2A Tudor 35.5µM, HP1b binding inh inconclusive, G9a inh 79.4µM
